{"source": "PubChem BioAssay AID624331", "about": "(National Center for Advancing Translational Sciences (NCATS), 2012)", "note": "Inconclusive results are not listed. Where a call stands in place of a potency, no number is given. The source made the active and inactive calls. The call rests on the fitted dose curve; in most records, active means well fitted activation curve with a large enough effect; inconclusive means small, poorly fitted or top-dose-only effect; inactive means no such curve, though single readings can be large or run the other way. Potency means the concentration at half of the fitted maximal effect."}
{"assay": "qHTS assay for re-activators of p53 using a Luc reporter: Hit Validation with no p53 Expressed", "conditions": "p53-null cells, luciferase reporter counter-screen; series mostly up to 46.1 µM", "procedure,_shortened": "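Counter-screen of primary hits in a cell line not transfected with p53, in Opti-MEM with 10% FBS; compounds at several concentrations (10 mM stock, 1:5; top 46.1 µM in well), 24 h at 37 deg C, 5% CO2. Luminescence read after 10 min with Amplite reagent.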"}
{"smiles": "Cc1ccc(OCC(=O)c2cc(C)n(C)c2C)c([N+](=O)[O-])n1", "Potency": "inactive"}
{"smiles": "CC(C)(C)c1ccc(S(=O)(=O)N2CCSC2)cc1", "Potency": "inactive"}
{"smiles": "COc1ccc(CCC(C)NCC(C)c2ccccc2)cc1", "note": "(stereo not given)", "Potency": "inactive"}
{"smiles": "Cc1cccc(-n2nc([N+](=O)[O-])c(=NC3CCN(Cc4ccccc4)CC3)n2O)c1", "Potency": "inactive"}
{"smiles": "COc1ccc2c(c1)Cc1sc(NC(C)=O)nc1-2", "Potency": "inactive"}
{"smiles": "CS(=O)(=O)N1CCC(C(=O)Nc2cc(Cl)c(Cl)cc2Cl)CC1", "Potency": "inactive"}
{"smiles": "Cc1ccc(S(=O)(=O)NCC(=O)NCC(=O)N2CCC(C)CC2)cc1", "Potency": "inactive"}
{"smiles": "CCOCCCNc1nc2c([nH]1)c(=O)n(C)c(=O)n2C", "Potency": "inactive"}
{"smiles": "Cc1cccc(NC(=O)/C=C/c2ccc(Cl)cc2)n1", "Potency": "inactive"}
{"smiles": "Cc1cccc(-c2noc(CCC(=O)N3CCN(c4cc(C)ccc4C)CC3)n2)c1", "Potency": "inactive"}
{"smiles": "O=C(NCCN1CCCCC1)Nc1cccc(C(F)(F)F)c1", "Potency": "inactive"}
{"smiles": "CCc1ccc2[nH]c(=O)c(CN(CCN(CC)CC)C(=O)NC3CCCCC3)cc2c1", "Potency": "inactive"}
{"smiles": "Nc1nc2ccc(N3CCOCC3)cc2s1", "Potency": "inactive"}
{"smiles": "O=C(NCC1CCCO1)c1ccc(NC(=O)c2cccc([N+](=O)[O-])c2)cc1", "note": "(stereo not given)", "Potency": "inactive"}
{"smiles": "CC(=O)c1ccc(N2Cc3ccccc3C2=NC(=O)c2cccs2)cc1", "Potency": "10.3 µM (active)"}
{"smiles": "Cc1csc(NC(=O)CSc2nnc(-c3cccs3)n2C)n1", "Potency": "inactive"}
{"smiles": "COc1ccc(-c2nnc(-c3ccc(Br)o3)o2)cc1OC", "Potency": "inactive"}
{"smiles": "O=C(Nc1ccc(Cl)cc1C(F)(F)F)c1ccccc1", "Potency": "inactive"}
{"smiles": "CC(=O)Nc1ccc2oc(-c3ccccc3Br)nc2c1", "Potency": "inactive"}
{"smiles": "CCC(Sc1nc2ccccc2c(=O)n1CCN1CCOCC1)C(=O)NCc1cccnc1", "note": "(stereo not given)", "Potency": "inactive"}
{"smiles": "CCC(=O)Nc1ccc2oc(-c3cccc(C)c3)nc2c1", "Potency": "inactive"}
{"smiles": "O=C(Nc1nnc(-c2cccs2)o1)c1cccc(Oc2ccccc2)c1", "Potency": "inactive"}
{"smiles": "O=C(Nc1ccc(OC(F)(F)F)cc1)c1cnc2n(c1=O)CCS2", "Potency": "inactive"}
{"smiles": "Cc1ccc(S(=O)(=O)NCC(=O)N2CCc3ccccc3C2)cc1", "Potency": "inactive"}
{"smiles": "CN(C(=O)NC(=O)C1=C(N2CCOCC2)/C(=C/c2ccccc2)CC1)S(C)(=O)=O", "Potency": "inactive"}
{"smiles": "COc1cccc(/C=C2\\Oc3ccc(O)cc3C2=O)c1O", "Potency": "inactive"}
{"smiles": "Cc1cc(CC(C)C)n(-c2nc3ccccc3c(=O)n2OCC(N)=O)n1", "Potency": "inactive"}
{"smiles": "CN(Cc1ccccc1)C(=O)CNC(=O)Cn1cnc2ccccc2c1=O", "Potency": "inactive"}
{"smiles": "Cc1nn(-c2ccccc2)c(N)c1Sc1ccc([N+](=O)[O-])cc1", "Potency": "inactive"}
{"smiles": "Cn1c(=NC(=O)c2ccco2)sc2cccc(F)c21", "Potency": "inactive"}
{"smiles": "CCOCC(=O)Nc1nc2ccc(OCC)cc2s1", "Potency": "inactive"}
{"smiles": "O=c1[nH]c2ccc(N/C(=N/S(=O)(=O)c3ccccc3)c3ccccc3)cc2[nH]1", "Potency": "inactive"}
{"smiles": "C=CCn1c(SCC(=O)Nc2ccc(-c3nc4ccc(C)cc4s3)cc2)nnc1-c1ccccc1", "Potency": "inactive"}
{"smiles": "Fc1ccccc1/C=C/c1ccc2ccccc2n1", "Potency": "inactive"}
{"smiles": "Cc1cc(C)nc(SCC(=O)OCC(=O)Nc2nc3ccccc3s2)n1", "Potency": "inactive"}
{"smiles": "O=C(CSc1ccccc1)Nc1ccc(-c2nc3ccccc3[nH]2)cc1", "Potency": "inactive"}
{"smiles": "COc1cccc(C(=O)c2sc(NC(C)C)nc2N)c1", "Potency": "inactive"}
{"smiles": "C=Cc1ccc(Cn2c(=O)n(CCCOC)c(=O)c3sccc32)cc1", "Potency": "inactive"}
{"smiles": "C/C(=N\\NC(=O)c1ccccc1)c1ccc(NC(=O)c2cccs2)cc1", "Potency": "inactive"}
{"smiles": "COc1ccc(CCNC2CCC(c3ccccc3)CC2)cc1", "note": "(stereo not given)", "Potency": "inactive"}
